Only some compounds are listed: those with a hit (about 4.1% of all), similar ones and a draw of the others.
MEKK3 PB1 HTS: modulators of MEKK3-MEK5 PB1 binding, primary screen, biochemical, wildtype MEKK3, multiplex bead flow cytometry, Alexa488-MEK5. Mitogen-activated protein kinase kinase kinase 3 (Homo sapiens), Q99759. bead-based flow cytometry, Alexa488-MEK5 binding to MEKK3; actives lie on both sides; 0 = blocked by unlabeled MEK5, 100 = vehicle. binding response (% of control), % at 10 µM. actives 1.4% (n = 290,000). AID 1529, 2009;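 active = binding response more than 3 SD above or below the average of its plate-row segment, actives on both sides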;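 also: Alexa488 bead fluorescence after subtracting the streptavidin-only scavenger bead signal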
Mot1-301 SUMO: yeast Mot1-301 growth rescue at high temperature, primary screen, SUMOylation pathway inhibitor project, S. cerevisiae, ATP luminescence, 38.5C. growth rescue, % at 18.8 µM. actives 1% (n = 320,000). AID 2716, 2010. S. cerevisiae Mot1-301 growth rescue; percent above DMSO median, 100 means doubled;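 active = every valid replicate shows activation above 250% relative to neutral control wells; inactive = the rest, any valid replicate at or below 250%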
CHT block: inhibitors of human choline transporter CHT; CHT-expressing cells, membrane potential dye, choline response; hits give low values; High affinity choline transporter 1 (Homo sapiens), Q9GZV3; actives 0.86% (n = 310,000); B-score at 10 µM;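 active = B-score over 3 SD under the library average, and starting fluorescence ratio not unusually high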;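 also: choline stimulus applied at its EC90 after an EC20 pre-addition; B-score computed on integrated fluorescence ratio after choline addition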
Target sequence (Q9GZV3 whole entry, looked up): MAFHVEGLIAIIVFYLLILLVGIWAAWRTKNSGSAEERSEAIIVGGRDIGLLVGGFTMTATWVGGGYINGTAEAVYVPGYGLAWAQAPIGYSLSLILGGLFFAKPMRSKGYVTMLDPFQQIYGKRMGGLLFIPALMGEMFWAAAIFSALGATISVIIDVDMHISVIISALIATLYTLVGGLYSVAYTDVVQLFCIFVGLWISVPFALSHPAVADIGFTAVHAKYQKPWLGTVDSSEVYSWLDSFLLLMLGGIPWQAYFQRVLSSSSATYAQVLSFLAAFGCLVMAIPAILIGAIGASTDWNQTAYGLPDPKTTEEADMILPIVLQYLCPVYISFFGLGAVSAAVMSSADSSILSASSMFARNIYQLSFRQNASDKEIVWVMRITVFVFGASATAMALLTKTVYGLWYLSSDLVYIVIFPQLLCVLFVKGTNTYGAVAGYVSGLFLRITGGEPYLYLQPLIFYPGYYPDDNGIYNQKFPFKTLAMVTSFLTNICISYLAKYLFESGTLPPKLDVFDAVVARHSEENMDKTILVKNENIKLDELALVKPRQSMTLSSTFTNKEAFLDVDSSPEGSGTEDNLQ
MEKK2 mut-MEK5: MEK5 binding signal on mutant MEKK2 PB1, primary screen, biochemical, multiplex bead flow cytometry, Alexa488-MEK5. Alexa488-MEK5 binding to MEKK2 mutant. AID 1530, 2009. actives 0.35% (n = 290,000). percent response, % at 10 µM; in the data active = percent response above about 24%, passing the limit was not always enough
MEKK2wt PB1 HTS: modulators of MEK5 binding to wildtype MEKK2, primary screen, biochemical, multiplex bead flow cytometry, Alexa488-MEK5 | Mitogen-activated protein kinase kinase kinase 2 (Homo sapiens), Q9Y2U5 | Alexa488-MEK5 binding to MEKK2 WT; actives lie on both sides | binding response (% of control), % at 10 µM | actives 1.1% (n = 290,000) | AID 1531, 2009; in the data active = binding response below about 67% or above about 130%
CHT allo act: CHT positive allosteric modulators, primary screen, cell-based, membrane potential dye, choline EC20 | High affinity choline transporter 1 (Homo sapiens), Q9GZV3 | CHT-expressing cells; hits give high values; LV-AA mutant CHT in HEK293 cells | B-score at 10 µM | actives 0.49% (n = 310,000) | AID 488977, 2010;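 active = initial fluorescence not abnormally high and integrated response B-score, plate-corrected, over 3 SD above library mean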
CHT block conf: CHT inhibitors, confirmation, cell-based, membrane potential dye, duplicate | shares compounds with CHT block | actives 70% (n = 2,400) | CHT-expressing cells, choline membrane potential dye; LV-to-AA substituted CHT, HEK293 cells | CHT activity remaining % of control (hits give low values), % at 10 µM;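 active = choline transporter activity left, mean of duplicates at 10 µM, below buffer-only control mean minus 3 SD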;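 also: depolarization triggered by choline at its EC90 following an EC20 pre-addition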
HEK293 CHT ctr: membrane potential effects in parental HEK293, counter-screen for CHT inhibitor project, cell-based, membrane potential dye | shares compounds with CHT block | choline response; active = decrease or increase beyond buffer ±3SD | membrane potential ratio readout (active if shifted either direction beyond buffer ±3SD; no single direction) at 10 µM | actives 4% (n = 2,400) | AID 493222, 2011;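 also: parental cells lack the transporter so any hit is non-specific; ratio is peak minus trough fluorescence over baseline after EC90 choline challenge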
Large screens that a line does not name were inactive (follow-up assays come after a bar, where shown).

CCOc1ccccc1Nc1nnc(SCC(=O)NC2CCS(=O)(=O)C2)s1 (configuration not stated)	none (no result: MEKK3 PB1 HTS, CHT block, MEKK2 mut-MEK5, MEKK2wt PB1 HTS, CHT allo act)
Cc1sc2ncnc(N(C)Cc3ccco3)c2c1C	CHT block -5.1 | CHT block conf inactive | HEK293 CHT ctr inactive
O=C(NCC(=O)N(Cc1cccs1)C(C(=O)NC1CCCCC1)c1ccco1)c1ccco1 (configuration not stated)	none (no result: Mot1-301 SUMO)
CCOC(=O)CC1=C(C(=O)OCC)C(c2cccs2)C(C#N)=C(N)O1 (configuration not stated)	CHT block -5.3 | CHT block conf inactive | HEK293 CHT ctr inactive
O=C(CSc1nnc(Cc2ccsc2)o1)c1ccccc1	CHT block -5.2 | CHT block conf 70% | HEK293 CHT ctr inactive
Cc1ccc2c(c1)N(CC(=O)NCC1CCCO1)C(=O)C(C(C)C)O2 (configuration not stated)	none
CSc1nc(Nc2ccc(Cl)cc2)c(C#N)c(=O)[nH]1	CHT block -6.1 | CHT block conf inactive | HEK293 CHT ctr inactive
COc1ccc(-c2nnc(SCC(=O)Nc3c(Cl)cc(Cl)cc3C(=O)O)o2)cc1	none (no result: MEKK3 PB1 HTS, CHT block, MEKK2 mut-MEK5, MEKK2wt PB1 HTS, CHT allo act)
Cc1ccc(NC(=O)CSc2n[nH]c(=O)n2C2CC2)cc1S(=O)(=O)N1CCOCC1	CHT block -6.8 | CHT block conf inactive | HEK293 CHT ctr inactive
O=C(CCCc1nc2ccccc2s1)Nc1ccc(N2CCOCC2)cc1	CHT block -6.7 | CHT block conf inactive | HEK293 CHT ctr inactive
O=C1Nc2ccc(F)cc2C12Nc1ccccc1-c1nnc(SCc3ccccc3Cl)nc1O2 (configuration not stated)	CHT block -6.1 | CHT block conf inactive | HEK293 CHT ctr inactive
CC(C)(C)N(Cc1cc2ccccc2[nH]c1=O)C(=O)c1cccc([N+](=O)[O-])c1	none
O=C(O)/C(=C\c1ccccc1OC(F)F)Sc1nnc(-c2ccc(F)cc2)o1	CHT block -5.6 | CHT block conf 31% | HEK293 CHT ctr inactive
O=c1[nH]c(C(F)(F)F)nc2ccccc12	CHT block -5.1 | CHT block conf inactive | HEK293 CHT ctr inactive
CCC1(C)Cc2c(sc3nnn(CC(=O)Nc4ccccc4C)c(=O)c23)CO1 (configuration not stated)	none
C=CCc1ccc(O)c(-c2ccc(O)c(CC=C)c2)c1	CHT block -7 | CHT block conf 62% | HEK293 CHT ctr inactive
OCC1OC(n2cnc3c(NC4CCCCC4)ncnc32)C(O)C1O (configuration not stated)	CHT block -5.5 | CHT block conf 41% | HEK293 CHT ctr inactive
O=C(C[n+]1ccccc1)c1ccc(-c2ccccc2)cc1	none
Cc1c(Br)c(C(F)(F)F)nn1CC(=O)NCc1ccco1	CHT block -7.7 | CHT block conf inactive | HEK293 CHT ctr inactive
Cc1occc(=O)c1OC(=O)Nc1ccccc1	none (no result: Mot1-301 SUMO)
COc1ccccc1NC(=O)Nc1nc(CC(=O)Nc2ccc(N(C)C)cc2)cs1	none (no result: MEKK3 PB1 HTS, MEKK2 mut-MEK5, MEKK2wt PB1 HTS)
